Our source for the outcome and AC50 values is PubChem BioAssay (EPA / NIEHS).

Results filed as inconclusive are left out. Calls of active or inactive are those of the source. How the source made its calls: active means hit-call score of the fitted dose curve at least 0.9, where 1 is the maximum; inconclusive means response in the unintended direction; inactive means score below 0.9.

Cellular tumor antigen p53 (Homo sapiens), sequence (P04637 whole entry, looked up, the tested form may be a part): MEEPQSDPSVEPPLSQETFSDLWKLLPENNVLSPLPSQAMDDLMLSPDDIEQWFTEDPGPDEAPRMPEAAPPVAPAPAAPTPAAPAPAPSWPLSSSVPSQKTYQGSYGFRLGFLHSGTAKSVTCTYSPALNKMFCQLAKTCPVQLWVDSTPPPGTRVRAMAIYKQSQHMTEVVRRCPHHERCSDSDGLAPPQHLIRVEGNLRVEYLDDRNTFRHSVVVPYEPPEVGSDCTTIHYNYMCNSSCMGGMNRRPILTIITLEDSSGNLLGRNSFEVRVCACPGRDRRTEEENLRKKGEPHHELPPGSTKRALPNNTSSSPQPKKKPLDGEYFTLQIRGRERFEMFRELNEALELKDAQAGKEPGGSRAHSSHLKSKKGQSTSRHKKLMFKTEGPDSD

The experiment addresses Cellular tumor antigen p53 (Homo sapiens) (UniProt P04637). The experiment in a line: TOX21_p53_BLA_p5_ratio: Tox21 HCT-116 p53 Agonism Beta-lactamase Assay, Ratio, Phase 5 (AID 2283599). The source says: TOX21_p53_BLA_p5 is a cell-based, single-readout assay that uses HCT116, a human intestinal cell line, […] in a 1536-well plate.TOX21_p53_BLA_p5_ratio is an assay readout measuring reporter gene via receptor activity and designed using inducible reporter (beta lactamase induction) detected with GAL4 b-lactamase reporter gene. The signal is derived from the ratio of cleaved (ch2) to uncleaved (ch1) reporter gene substrate used as the measure of target activity.Data from the assay component TOX21_p53_BLA_p5_ratio was analyzed into 1 assay endpoint. This assay endpoint, TOX21_p53_BLA_p5_ratio, was analyzed in the positive analysis fitting direction relative to DMSO as the negative control and baseline of activity. Using a type of inducible reporter, gain-of-signal activity can be used to understand changes in the reporter gene as they relate to the gene TP53. Furthermore, this assay endpoint can be referred to as a primary readout, because this assay has produced multiple assay endpoints and this ratio serves a reporter gene function to understand target activity. To generalize the intended target to other relatable targets, this assay endpoint is annotated to the DNA binding intended target family, where the subfamily is tumor suppressor.
Thawing Method: Place 14 mL of pre-warmed thaw medium into a 15 mL of conical tub. Remove the vial of cells to be thawed from liquid nitrogen and thaw rapidly by placing at 37C in a water bath with gentle agitation for 1-2 minutes. Decontaminate the vial by wiping with 70% ethanol before opening in a biological safety cabinet. Transfer the vial contents drop-wise into 14 mL of thaw medium in a sterile 15-mL conical tub. Centrifuge cells at 900 rpm for 4 minutes and resuspend in thaw medium. Transfer contents to the T75 tissue culture flask containing Thaw Medium and place flask in a humidified 37C/5% CO2 incubator. Switch to growth medium at first passage.Propagation Method: Aspirate medium, rinse once in DPBS, add 0.25% Trypsin/EDTA and swirl to coat the cell evenly. Add an equal volume of Growth Medium to inactivate Trypsin after 2-3 minutes incubation at 37C. Centrifuge cells at 900 rpm for 4 minutes and resuspend in growth medium. Cell should be passage or fed at least twice a week.Assay Protocol: Harvest cells from culture in growth medium and resuspend in assay medium. 2.2 Dispense 4000 cells/5 uL/well into 1536-well black/clear bottom plates using a Multidrop dispenser. After the cells were incubated at 37C for 5 hours, 23 nL of compounds dissolved in DMSO were transferred to the assay plate by a PinTool resulting in a 217-fold dilution. Incubate the plates for 16 hours at 37C, 5% CO2. Add 1 uL of 6X LiveBLAzer FRET B/G (CCF4-AM) Substrate Mixture to each well using a BioRAPTR dispenser and incubate the plates at room temperature for 2 hours. Measure fluorescence intensity at 460 and 530 nm emission and 405 nm excitation by an Envision detector. Data is expressed as the ratio of 460nm/530nm emissions. Add 4 uL of Cell-titer Glo to each well using BioRAPTR and incubate the plates at room temperature for 2 hours. Measure fluorescence intensity by a VewLux plate reader.
Consider `CCOC(=O)COc1ccc(Cl)cc1Cl`, for which the outcome was inactive. With `Nc1ccc(Cl)c(Cl)c1`, the result was inactive. Broadly, the AC50 is the midpoint of the concentration-response curve, whichever way the signal moves. Consider `Cc1nnc2n1-c1sc(CCc3ccc(CC(C)C)cc3)cc1C(c1ccccc1Cl)=NC2C` (stereo not given), for which the AC50 was 39.8 µM (active).

As to `C=CC[C@]1(O)CC[C@H]2[C@@H]3CCC4=CC(=O)CCC4=C3C=C[C@@]21C`, the outcome was inactive. Same read-out and setting: to `C=CC(C)=O` belongs “inactive”; to `C[C@@H]1CC[C@H]2[C@@H](C)C(=O)O[C@@H]3O[C@@]4(C)CC[C@@H]1[C@]32OO4`, “inactive”; to `CC(C)NCC(O)c1ccc(N)c(C#N)c1` (stereo not given), “inactive”. For `CCCCCc1cc(O)c2c(c1)OC(C)(C)[C@@H]1CCC(C)=C[C@@H]21`, the AC50 is 43.1 µM (active).

As to `O=C(NCc1cccnc1)Nc1ccc([N+](=O)[O-])cc1`, the result was inactive.

For the molecule `CCCC=NO`, the result was inactive. `Clc1ccc([C@@H]2C[C@H]3CC[C@@H]2N3)cn1`: the result was inactive. The same measure, in the same setting: to `C[C@@H]1CN(C2CCC(C#N)(c3ccc(F)cc3)CC2)CC[C@]1(C(=O)O)c1ccccc1` (stereo not given in full) belongs “inactive”; to `C=CCc1cc(OC)c2c(c1)OCO2`, “inactive”.

For the molecule `C=Cc1cccc(CCl)c1`, the outcome was inactive. For the molecule `N#Cc1cc(I)c(O)c(I)c1`, the half-maximal activity concentration (AC50) was 55.8 µM (active).

For `O=C1C(Cl)C(CCl)CN1c1cccc(C(F)(F)F)c1` (stereo not given), the result was inactive. Same read-out and setting: with `O=c1[nH]c(Cl)c(Cl)cc1Cl` the entry was “inactive”; with `CCCCCCCCCCCOC(=O)c1ccccc1C(=O)OCCCCCCCCCCC`, “inactive”.

Turning to `N#CSCc1ccccc1`, the result was inactive. Consider `CCC1(c2cnc[nH]2)Cc2ccccc2C1`, for which the outcome was inactive.

Regarding `CCN(CC)CCO[C@H]1CC[C@@]2(C)C(=CC[C@@H]3[C@@H]2CC[C@]2(C)C(=O)CC[C@@H]32)C1`, the result was inactive.

Turning to `Cc1ccc2ccccc2c1`, the result was inactive.

On to `Cc1cc(C(C)(C)c2cc(C)c(O)c(C)c2)cc(C)c1O`, for which the AC50 was 58.5 µM (active). As for `CCCCc1c(C)nc(NCC)[nH]c1=O`, the outcome was inactive. Regarding `c1ccc(C2(N3CCCC3)CCCCC2)cc1`, the outcome was inactive. Same read-out and setting: with `CCC1(c2ccccc2)C(=O)NC(=O)N(C(=O)c2ccccc2)C1=O` (stereo not given) the entry was “inactive”.

As to `CCC(C)c1cc([N+](=O)[O-])cc([N+](=O)[O-])c1OC(=O)C=C(C)C` (stereo not given), the AC50 is 10.3 µM (active). Consider `CC(C)CCON=O`, for which the result was inactive. The same measure, in the same setting: to `COc1ccc2c(c1)C13CCCC[C@@H]1C(C2)N(C)CC3` (stereo not given in full) belongs “inactive”.

Regarding `CN1CCN=C(c2ccccc2)c2cc(Cl)ccc21`, the AC50 was 0.000104 µM (active). Consider `CC(C)[C@@H](C(=O)O[C@@H](C#N)c1cccc(Oc2ccccc2)c1)c1ccc(Cl)cc1`, for which the outcome was inactive.

Take `C(CCOCC1CO1)COCC1CO1` (stereo not given): the outcome was inactive. For the molecule `C=CCC1([C@@H](C)CCC)C(=O)NC(=O)NC1=O`, the result was inactive. Same read-out and setting: to `Cc1ccc(OP(=O)(Oc2ccc(C)cc2)Oc2ccc(C)cc2)cc1` (tested in a mixture with another compound) belongs “inactive”. On to `CC(Cl)(Cl)Cl`, for which the outcome was inactive. The same measure, in the same setting: to `CCCCCCC(=O)O[C@H]1CC[C@H]2[C@@H]3CC[C@H]4CC(=O)C=C(C)[C@]4(C)[C@H]3CC[C@]12C` belongs “inactive”; to `CC(C)N(C(=O)SCC(Cl)=CCl)C(C)C`, “inactive”; to `CCC1(c2ccccc2)CCC(=O)NC1=O` (stereo not given), “inactive”. On the same count and under the same terms, with `c1ccc2c(c1)Sc1ccccc1N2C[C@@H]1CN2CCC1CC2` the entry was “inactive”.

In the case of `Nc1ccccc1C(=O)OCC=Cc1ccccc1`, the result was inactive.
